Rows were chosen to be rich in hits. Some 1.7% of all compounds tested hit in one or more screens of this group.
Vif imaging: blocks HIV Vif function; HEK293T cells, Vif self-association by quenched fluorescence, imaging, 24 h; actives 0.35% (n = 340,000); AID 602346; inhibition, % at 7.49 µM; in the data active = inhibition above about 50%, passing the limit was not always enough; inconclusive = no clear call, values can overlap the other calls; inactive = below about 31%
FGF22 binding: shifts melting point of recombinant human FGF22. Q9HCT0. recombinant FGF22 thermal shift, SYPRO orange fluorescence; percent of sucrose octasulfate shift, DMSO zero. activity (Tm shift, normalised), % at 9.99 µM. actives 1.5% (n = 340,000). AID 651658;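 active = mean Tm shift, scaled 0 neutral to 100 positive control, at about 1.3% or above, every replicate too, limit read from the data; inconclusive = no clear call, values can overlap the other calls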
Target sequence (Q9HCT0 whole entry, looked up): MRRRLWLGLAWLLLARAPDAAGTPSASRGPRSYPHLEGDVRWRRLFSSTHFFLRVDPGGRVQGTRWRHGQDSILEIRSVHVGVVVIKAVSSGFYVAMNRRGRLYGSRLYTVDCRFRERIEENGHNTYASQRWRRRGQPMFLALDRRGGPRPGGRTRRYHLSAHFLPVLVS
F508del corr: correctors of CFTR F508del function in bronchial epithelial cells; CFBE cells, YFP halide quenching; stimulated with forskolin plus potentiator P3; % fluorescence drop versus neutral controls; activity (quench increase), % at 7.58 µM; actives 0.36% (n = 350,000); AID 720511;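 active = mean added fluorescence quench of at least 8% versus neutral control, with both replicates also reaching 8%; inconclusive = only one of the mean or replicate conditions met; inactive = mean below 8% and not both replicates reaching 8%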;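 also: cells transiently co-express mutant CFTR-F508del with the halide-sensitive YFP; corrector assay measuring rescue of mutant channel to the surface after 24 h compound exposure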
An asterisk follows results filed as active; ? = inconclusive; . = no result given.

SMILES	Vif imaging	FGF22 binding	F508del corr
CC(=O)N(C)C[C@H]1Oc2ncc(-c3cccc(C#N)c3)cc2C(=O)N([C@@H](C)CO)C[C@H]1C	.	0	.
COc1ccc(CCC(=O)N2CCN(S(=O)(=O)c3ccc4ccccc4c3)CC2)cc1	0	.	.
CCc1sc(NC(=O)c2cc3ccccc3oc2=O)nc1-c1cccs1	55*	0	0
COc1ccc(NC(=O)CC2SC(=NCC3CCCO3)NC2=O)cc1 (stereo not drawn)	-27	0	0
O=C(CN(C(=O)c1csnn1)c1ccc(F)cc1)NCc1ccc2c(c1)OCO2	75*	1	0
O=C(O)c1c2c(nc3ccc(S(=O)(=O)N4CCC(C(=O)NCc5ccccc5)CC4)cc13)CCCC2	.	0	-1
Cc1ccc(S(=O)(=O)Oc2ccccc2[N+](=O)[O-])cc1	14	43*	-1
Cc1ccc(C(=O)NCC(=O)OCC(=O)NC(C)c2ccccc2)s1 (stereo not drawn)	-9	42	15*
CC(C)C#Cc1cnc2c(c1)C(=O)N([C@@H](C)CO)C[C@@H](C)[C@@H](CN(C)C(=O)CCN1CCCCC1)O2	.	0	0
Cc1cc(NS(=O)(=O)c2ccc(NC(=S)NC(=O)c3ccc(Cl)cc3Cl)cc2)no1	-16	.	.
NS(=O)(=O)c1ccc(-n2ncc3c(=O)[nH]c(SCC(=O)Nc4nccs4)nc32)cc1	.	0	8.1*
C=CCOc1ccccc1CN1CCC(CO)(CCOc2ccccc2)CC1	2	43*	-2
COc1cc(OC)cc(C(=O)NC(=S)Nc2cc3oc4ccccc4c3cc2OC)c1	-9	0	4
Cc1ccc(O)c(NC(=S)NC(=O)/C=C/c2ccccc2)c1	-1	0	0
CC(C)N1CCC(N2CCN(C3CCCCCC3)CC2CCO)CC1 (stereo not drawn)	8	43*	-2
CCc1cc(CN2CCOCC2)c(NC(=O)c2ccccc2)s1	0	43*	-1
OC[C@H]1[C@H](c2ccc(-c3ccccc3)cc2)[C@H]2CN(Cc3ccccn3)CCCCN21	.	0	1
O=S(=O)(c1ccc(OCc2ccc(Br)cc2)cc1)N1CCOCC1	-5	0	19*
O=C(c1cccnc1)N1CC[C@@H]2[C@@H](CO)Nc3ccc(C4=CCCCC4)cc3[C@@H]21	.	0	-1
C[C@@H]1CN([C@@H](C)CO)C(=O)CCCn2nncc2CO[C@@H]1CN(C)Cc1ccncc1	.	.	0
CC(C)CC#Cc1cnc2c(c1)C(=O)N([C@@H](C)CO)C[C@@H](C)[C@H](CN(C)C(=O)CCN1CCCCC1)O2	.	0	0
COc1ccccc1C#Cc1ccc2c(c1)O[C@H](CN(C)Cc1cccnc1)[C@H](C)CN([C@H](C)CO)S2(=O)=O	.	0	2
COc1ccccc1N(Cc1cc(=O)[nH]c2ccccc12)C(=O)c1cccc([N+](=O)[O-])c1	-4	43*	1
C[C@H](CO)N1C[C@H](C)[C@@H](CN(C)Cc2ccc(Oc3ccccc3)cc2)Oc2ccc(NC(=O)Cc3ccccc3)cc2CC1=O	.	1	-3
CNC(=O)C[C@H]1CC[C@H]2[C@@H](COc3ccc(NC(=O)c4ccc5c(c4)OCO5)cc3C(=O)N2C)O1	.	-1	-1
SMILES	Vif imaging	FGF22 binding	F508del corr
CN(C)S(=O)(=O)c1ccc(NC(=O)CCNC(=O)c2ccc([N+](=O)[O-])cc2)cc1	13	43*	-1
COCCCN1C(=O)C(CC(=O)NCc2cccc3ccccc23)CC(C(=O)N2CCCCCC2)=C1C (stereo not drawn)	.	0	-2
CCCC(=O)Nc1ccc2c(c1)C(=O)N(C)C[C@H](OC)[C@H](C)CN(CC1CCCC1)[C@H](C)CO2	.	0	-2
CCCNC(=O)[C@H]1[C@H](CO)[C@H]2Cn3c(ccc(-c4cncnc4)c3=O)[C@H]2N1C(=O)c1ccccc1F	.	.	0
COc1cc(/C=C2\SC(=S)N(CC(=O)NC(C)(C)C)C2=O)cc(OC)c1OC	4	43*	2
CC(=O)c1cccc(Nc2c3c(nc4ccccc24)CCC3)c1	-10	0	15*
O=C(Cc1cccnc1)N[C@@H]1CC[C@H](CCn2cc(-c3ccccc3F)nn2)O[C@H]1CO	.	1	2
CCc1nnc(NC(=O)CSc2nc3[nH]ncc3c(=O)[nH]2)s1	-12	44*	-2
O=C(NCC[C@H]1CC[C@@H](NC(=O)Nc2cc(F)ccc2F)[C@@H](CO)O1)Nc1ccc(Cl)cc1	.	1	1
Cc1ccc(CSc2nnc(C)c(=O)[nH]2)cc1	-4	43*	-2
CC(=O)Nc1ccc(S(=O)(=O)Nc2nc3ccccc3s2)cc1	-4	.	.
O=C(Nc1ccc(F)cc1)N[C@H]1CC[C@H](CCn2cc(-c3ccccc3F)nn2)O[C@H]1CO	.	0	3
O=C(c1cccc(F)c1)N1CC[C@@H]2[C@H]1c1cc(-c3ccccc3F)ccc1N[C@@H]2CO	.	.	0
CCS(=O)(=O)N1CCC2(CC1)CN(C(=O)Nc1c(C)noc1C)[C@H](CO)c1[nH]c3cc(OC)ccc3c12	.	0	4
C[C@@H]1CN([C@@H](C)CO)C(=O)c2cc(C#CC3CC3)cnc2O[C@@H]1CN(C)C(=O)c1ccccc1	.	0	-1
Cc1ccccc1-c1cnc2c(c1)C(=O)N([C@H](C)CO)C[C@H](C)[C@@H](CN(C)C(=O)c1ccncc1)O2	.	0	-2
CCCNS(=O)(=O)c1ccc(CCC(=O)NCCc2ccc(OC)c(OC)c2)cc1	-4	44*	-1
CO[C@@H]1CN(C)C(=O)c2ccc(NC(=O)Nc3ccccc3Cl)cc2OC[C@@H](C)N(C)C[C@H]1C	.	0	0
CC1CCC/C(=N\NC(=S)Nc2ccccc2)C1 (stereo not drawn)	11	.	.
CC(C)(C)c1ccc(S(=O)(=O)N2CCN(C3CCCC3)CC2)cc1	-2	0	0
CO[C@H]1CN(C)C(=O)c2cc(NS(C)(=O)=O)ccc2OC[C@@H](C)N(C(=O)c2ccc3c(c2)OCO3)C[C@H]1C	.	0	0
COc1ccccc1N1CCN(C(=O)c2ccc(CSc3ccccc3)cc2)CC1	21	.	.
COc1ccc(-n2nc(C(=O)NCC(=O)NCC3COc4ccccc4O3)c3ccccc3c2=O)c(OC)c1 (stereo not drawn)	-4	44*	-2
CN(C)c1ccc(C(=O)c2ccc(N(C)C)c3ccccc23)cc1	78*	.	.
CC(=O)Nc1ccc(SCC(=O)NC(=O)c2ccc(S(=O)(=O)N(C)C)cc2)cc1	83*	0	5
SMILES	Vif imaging	FGF22 binding	F508del corr
CO[C@@H]1CN(C)C(=O)c2ccc(NC(=O)c3ccc4c(c3)OCO4)cc2OC[C@@H](C)N(CC2CC2)C[C@@H]1C	.	0	-1
O=C(NC1CCCCC1)N1CC(=O)N2[C@@H](CO)[C@@H](c3ccc(-c4cccnc4)cc3)[C@@H]2C1	.	.	-4
COc1c(O)c(=O)n2c3ccccc3c3ccnc1c32	-1	-1	-2
COC(=O)[C@H]1[C@H](CO)[C@H]2Cn3c(ccc(-c4cccnc4)c3=O)[C@H]2N1Cc1ccccc1F	.	0	3
O=C(CN1CCCC1)NCC(=O)Nc1ccc(F)cc1	3	0	-1
O=C(Nc1ccc(F)cc1)N1C[C@@H]2[C@H](c3ccccc31)[C@H](CO)N2C(=O)c1ccccn1	.	.	-1
CCC(=O)c1ccc(OCc2ccc(C#N)cc2)cc1	-2	0	-1
COc1ccc(C(=O)N[C@H](C(=O)NCc2ccc(C)cc2)C(C)C)cc1	6	0	-2
CCOc1ccc(NC(=O)C2=C(C)C(=O)OC23CCC(C)CC3)cc1 (stereo not drawn)	-21	0	2
NS(=O)(=O)c1ccc(CCNC(=O)c2cc(-c3ccco3)nc3ccccc23)cc1	7	6.2*	3
Cc1cc(C)cc(C(=O)NCC(=O)OCc2cc([N+](=O)[O-])cc3c2OCOC3)c1	-1	0	13*
Cc1c(Cl)cccc1NC(=S)N1CCN(Cc2ccc3c(c2)OCO3)CC1	53*	0	-1

Assay outcomes deposited in PubChem BioAssay by Broad Institute.
